The whole screen tested about 39,000 compounds, of which about 1,500 (3.8%) were called active. The sample holds actives, similar compounds and a random draw of the others, so the mix is not that of the screen.

For this assay, the system named is HSkMC (human skeletal muscle cells). Nature of the assay: cytotoxicity call (relative viability < 0.9). The following applies: 10 µM.
Take `C[C@@H]1CCCCO[C@H](CN(C)Cc2ccc(C(F)(F)F)cc2)[C@@H](C)CN([C@H](C)CO)C(=O)c2cc(NC(=O)Nc3ccc(C(F)(F)F)cc3)ccc2O1`: the cytotoxicity call is “inactive”.

Consider `C[C@H](CO)N1C[C@H](C)[C@H](CN(C)Cc2ccc(Cl)c(Cl)c2)Oc2c(NC(=O)Nc3ccccc3)cccc2C1=O`, for which the cytotoxicity call is “inactive”.

`Cc1noc(C)c1NC(=O)N(C)C[C@@H]1Oc2ccc(NC(=O)Nc3cccc4ccccc34)cc2C(=O)N([C@@H](C)CO)C[C@@H]1C`: the cytotoxicity call was “inactive”.

As for `COc1ccc(S(=O)(=O)Nc2ccc3c(c2)C(=O)N([C@H](C)CO)C[C@H](C)[C@H](CN(C)Cc2ccc(C(F)(F)F)cc2)OCCCC[C@H](C)O3)cc1`, the cytotoxicity call is “active”.

Consider `C[C@@H]1CN([C@@H](C)CO)C(=O)c2cc(NC(=O)CCCN(C)C)ccc2O[C@H]1CN(C)S(=O)(=O)c1ccc(Cl)cc1`, for which the cytotoxicity call is “inactive”.

For the molecule `C[C@H]1CN([C@@H](C)CO)C(=O)c2ccccc2-c2ccccc2CO[C@H]1CN(C)Cc1ccccc1C(F)(F)F`, the cytotoxicity call was “inactive”.

On to `C[C@H](CO)N1C[C@H](C)[C@@H](CN(C)C(=O)c2cnccn2)Oc2ncc(C#CCC3CCCC3)cc2C1=O`, for which the cytotoxicity call was “inactive”.

As for `CC(C)NC(=O)N(C)C[C@@H]1Oc2ccc(NC(=O)NC3CCCCC3)cc2C(=O)N([C@H](C)CO)C[C@@H]1C`, the cytotoxicity call was “inactive”.

For `C[C@H]1CN([C@@H](C)CO)C(=O)c2cc(NC(=O)Cc3cn(C)c4ccccc34)ccc2O[C@@H]1CN(C)C(=O)Nc1cccc2ccccc12`, the cytotoxicity call was “inactive”.

`C[C@H](CO)N1C[C@H](C)[C@@H](CN(C)Cc2ccncc2)OCCCC[C@H](C)Oc2ccc(NC(=O)CCC(F)(F)F)cc2C1=O`: the cytotoxicity call is “inactive”.

As for `COc1ccc(NC(=O)N(C)C[C@H]2OCCCC[C@@H](C)Oc3ccc(NS(=O)(=O)c4ccc(F)cc4)cc3C(=O)N([C@@H](C)CO)C[C@H]2C)cc1`, the cytotoxicity call is “inactive”.

As for `Cc1noc(C)c1NC(=O)N(C)C[C@H]1OCCCC[C@@H](C)Oc2ccc(NS(=O)(=O)c3ccc(F)cc3)cc2C(=O)N([C@@H](C)CO)C[C@@H]1C`, the cytotoxicity call is “inactive”.

Take `C[C@H]1CCCCO[C@@H](CN(C)C(=O)NC2CCCCC2)[C@@H](C)CN([C@@H](C)CO)C(=O)c2cc(NC(=O)Nc3ccc(C(F)(F)F)cc3)ccc2O1`: the cytotoxicity call is “inactive”.

Regarding `COc1ccc(CN(C)C[C@H]2OCCCC[C@H](C)Oc3ccc(NC(=O)c4ccccc4)cc3C(=O)N([C@H](C)CO)C[C@@H]2C)cc1`, the cytotoxicity call was “inactive”.

For the molecule `COc1ccc(S(=O)(=O)Nc2ccc3c(c2)C(=O)N([C@H](C)CO)C[C@H](C)[C@@H](CN(C)Cc2ccc(Oc4ccccc4)cc2)O3)cc1`, the cytotoxicity call is “active”.

In the case of `C[C@@H]1CN([C@H](C)CO)C(=O)Cc2cc(NS(=O)(=O)c3ccc(Cl)cc3)ccc2O[C@@H]1CN(C)C(=O)Nc1cccc2ccccc12`, the cytotoxicity call was “inactive”.

`COc1ccc(S(=O)(=O)Nc2ccc3c(c2)C(=O)N([C@H](C)CO)C[C@H](C)[C@H](CN(C)C(=O)Nc2c(C)noc2C)OCCCC[C@H](C)O3)cc1`: the cytotoxicity call was “inactive”.

Regarding `C[C@H](CO)N1C[C@H](C)[C@H](CN(C)C(=O)c2cnccn2)Oc2ncc(-c3cccc(C#N)c3)cc2C1=O`, the cytotoxicity call is “inactive”.

Consider `COc1ccc(NC(=O)Nc2cccc3c2O[C@@H](CN(C)C(=O)Nc2ccc(C(F)(F)F)cc2)[C@H](C)CN([C@H](C)CO)C3=O)cc1`, for which the cytotoxicity call was “inactive”.

As for `COc1ccc(CN(C)C[C@H]2Oc3c(NC(=O)c4ccc(-c5nccs5)cc4)cccc3C(=O)N([C@@H](C)CO)C[C@@H]2C)cc1`, the cytotoxicity call is “inactive”.

For the molecule `C[C@H]1CN([C@@H](C)CO)C(=O)Cc2cc(NC(=O)Cc3cn(C)c4ccccc34)ccc2O[C@H]1CN(C)Cc1ccc(Cl)c(Cl)c1`, the cytotoxicity call was “active”.

Regarding `C[C@]12C=CC(=O)N[C@@H]1CC[C@@H]1[C@@H]2CC[C@]2(C)[C@@H](C(=O)Nc3cc(C(F)(F)F)ccc3C(F)(F)F)CC[C@@H]12`, the cytotoxicity call is “inactive”.

As to `C[C@H]1CN([C@@H](C)CO)C(=O)c2cccc(NS(C)(=O)=O)c2O[C@H]1CN(C)S(=O)(=O)c1ccc(F)cc1`, the cytotoxicity call was “inactive”.

`CN1CCN(C(=O)C[C@@H]2C=C[C@@H](NS(=O)(=O)c3cccc(F)c3)[C@@H](CO)O2)CC1`: the cytotoxicity call was “inactive”.

For `COC(=O)C1=CC(CCCO)=C[C@@H](c2cccs2)N(Cc2cccc(OC(F)(F)F)c2)C=C1C(=O)OC`, the cytotoxicity call was “inactive”.

As for `C[C@@H]1CCCCO[C@H](CN(C)C(=O)c2ccccc2)[C@H](C)CN([C@H](C)CO)C(=O)c2cc(NS(=O)(=O)c3ccc(Cl)cc3)ccc2O1`, the cytotoxicity call is “inactive”.

As for `CC(C)NC(=O)N(C)C[C@H]1Oc2ccc(NC(=O)C3CCCCC3)cc2C(=O)N([C@H](C)CO)C[C@H]1C`, the cytotoxicity call is “inactive”.

Consider `C[C@@H]1CN([C@@H](C)CO)C(=O)Cc2cc(NC(=O)Nc3cccc4ccccc34)ccc2O[C@@H]1CN(C)CC1CCCCC1`, for which the cytotoxicity call was “inactive”.

`C[C@H](CO)N1C[C@H](C)[C@@H](CN(C)Cc2ccc(C(F)(F)F)cc2)Oc2ccc(NS(=O)(=O)c3ccc(Cl)cc3)cc2CC1=O`: the cytotoxicity call is “inactive”.

`Cc1ccc(S(=O)(=O)Nc2ccc3c(c2)CC(=O)N([C@H](C)CO)C[C@H](C)[C@H](CN(C)Cc2ccc(Oc4ccccc4)cc2)O3)cc1`: the cytotoxicity call was “inactive”.

Take `Cc1ccc(S(=O)(=O)N(C)C[C@H]2Oc3ccc(NC(=O)C4CC4)cc3CC(=O)N([C@@H](C)CO)C[C@H]2C)cc1`: the cytotoxicity call was “inactive”.

As for `C[C@H](CO)N1C[C@H](C)[C@@H](CN(C)Cc2ccc(-c3ccccc3)cc2)Oc2c(NC(=O)Nc3ccc(F)cc3)cccc2C1=O`, the cytotoxicity call is “inactive”.

Turning to `C[C@H]1CN([C@@H](C)CO)C(=O)c2cc(NC(=O)Nc3ccc(C(F)(F)F)cc3)ccc2O[C@@H]1CN(C)Cc1ccc(C(=O)Nc2ccccc2N)cc1`, the cytotoxicity call was “inactive”.

In the case of `C[C@@H]1CN([C@@H](C)CO)C(=O)c2cc(NC(=O)Nc3ccc(F)cc3)ccc2O[C@H]1CN(C)S(=O)(=O)c1cn(C)cn1`, the cytotoxicity call is “inactive”.

`C[C@H]1CN([C@@H](C)CO)C(=O)Cc2cc(NC(=O)Nc3ccc4c(c3)OCO4)ccc2O[C@H]1CN(C)Cc1ccc(C(F)(F)F)cc1`: the cytotoxicity call was “inactive”.

For the molecule `C[C@@H]1CN([C@H](C)CO)C(=O)Cc2cc(NS(C)(=O)=O)ccc2O[C@H]1CN(C)S(=O)(=O)c1ccc(F)cc1`, the cytotoxicity call was “inactive”.

With `COc1cccc2c1C(=O)c1c(O)c3c(c(O)c1C2=O)C[C@@](O)(C(C)=O)C[C@@H]3O[C@H]1C[C@H](N)[C@H](O)[C@H](C)O1`, the cytotoxicity call is “active”.

As for `C[C@@H]1CN([C@H](C)CO)C(=O)c2cc(NC(=O)Nc3ccc(C(F)(F)F)cc3)ccc2O[C@@H](C)CCCCO[C@H]1CN(C)S(=O)(=O)c1ccc(Cl)cc1`, the cytotoxicity call is “inactive”.

On to `CC(C)(C)[S@](=O)N1Cc2cc(C(=O)NCC(F)(F)F)nc(-c3cccc(-c4cccc(F)c4)c3)c2[C@@H]1CCO`, for which the cytotoxicity call is “inactive”.

Take `CC(C)(C)C1CCC(OC[C@@H](O)CN2CCC(CN3C(=O)c4cccc5cccc(c45)C3=O)CC2)CC1` (some centres undefined): the cytotoxicity call is “active”.

For the molecule `C[C@@H]1CCCCO[C@H](CN(C)CC2CC2)[C@H](C)CN([C@H](C)CO)C(=O)c2cc(NC(=O)Nc3ccc(C(F)(F)F)cc3)ccc2O1`, the cytotoxicity call was “active”.

As for `COc1ccc(CN(C)C[C@@H]2Oc3ccc(NC(=O)Nc4ccc(C(F)(F)F)cc4)cc3C(=O)N([C@@H](C)CO)C[C@@H]2C)cc1`, the cytotoxicity call is “active”.

In the case of `C[C@H](CO)N1C[C@H](C)[C@@H](CN(C)Cc2ccccc2)OCCCC[C@H](C)Oc2ccc(NC(=O)Nc3ccc(C(F)(F)F)cc3)cc2C1=O`, the cytotoxicity call was “active”.

In the case of `CC(C)NC(=O)N(C)C[C@@H]1OCCCC[C@@H](C)Oc2ccc(NC(=O)Nc3ccc(C(F)(F)F)cc3)cc2C(=O)N([C@@H](C)CO)C[C@@H]1C`, the cytotoxicity call is “inactive”.

Turning to `COCCCN1C(=O)[C@@]2(Cc3ccccc31)c1ccccc1C(=O)N(Cc1ccccc1)[C@H]2c1ccc(CO)cc1`, the cytotoxicity call is “inactive”.

As for `C[C@@H]1CN([C@H](C)CO)C(=O)c2cccc(NC(=O)c3ccc(-c4nccs4)cc3)c2O[C@@H]1CN(C)Cc1ccc2c(c1)OCO2`, the cytotoxicity call was “inactive”.

Turning to `C[C@@H]1CN([C@H](C)CO)C(=O)c2cccc(NC(=O)c3ccncc3)c2O[C@H]1CN(C)S(=O)(=O)c1ccccc1`, the cytotoxicity call was “inactive”.

As for `COc1ccccc1C#Cc1cnc2c(c1)C(=O)N([C@H](C)CO)C[C@@H](C)[C@H](CN(C)C(=O)c1ccc3c(c1)OCO3)O2`, the cytotoxicity call is “inactive”.

`C[C@@H]1CN([C@H](C)CO)C(=O)Cc2cc(NC(=O)Cc3ccccc3)ccc2O[C@@H]1CN(C)Cc1ccc(C(F)(F)F)cc1`: the cytotoxicity call is “inactive”.

For the molecule `O=C(C[C@@H]1CC[C@H]2[C@@H](COC[C@H](O)CN2S(=O)(=O)c2ccc(F)cc2)O1)N[C@H]1CCN(Cc2ccccc2)C1`, the cytotoxicity call was “inactive”.

On to `Nc1ncnc2c1ncn2[C@@H]1O[C@H](COP(=O)(O)O)[C@@H](O)[C@H]1O`, for which the cytotoxicity call is “inactive”.

Turning to `Cc1noc(C)c1S(=O)(=O)Nc1ccc2c(c1)C(=O)N([C@@H](C)CO)C[C@@H](C)[C@@H](CN(C)CC1CCCCC1)OCCCC[C@H](C)O2`, the cytotoxicity call is “inactive”.

For `C[C@@H]1CN([C@@H](C)CO)C(=O)Cc2cc(NC(=O)Nc3ccc(C(F)(F)F)cc3)ccc2O[C@@H]1CN(C)S(=O)(=O)c1ccc(Cl)cc1`, the cytotoxicity call was “active”.

Regarding `C[C@@H]1CN([C@H](C)CO)C(=O)c2cc(NS(=O)(=O)c3ccc(Cl)cc3)ccc2O[C@@H]1CN(C)Cc1ccc(C(F)(F)F)cc1`, the cytotoxicity call was “active”.

As for `Cc1ccc(S(=O)(=O)N(C)C[C@@H]2Oc3ccc(NS(=O)(=O)c4cn(C)cn4)cc3CC(=O)N([C@@H](C)CO)C[C@H]2C)cc1`, the cytotoxicity call was “inactive”.

As for `C[C@@H]1CN([C@H](C)CO)C(=O)c2cccc(NS(=O)(=O)c3ccc(F)cc3)c2O[C@H]1CN(C)C(=O)Nc1ccc(C(F)(F)F)cc1`, the cytotoxicity call was “inactive”.

Take `C[C@@H]1CN([C@H](C)CO)C(=O)c2cc(NC(=O)Nc3cccc4ccccc34)ccc2O[C@@H](C)CCCCO[C@@H]1CN(C)Cc1ccccc1`: the cytotoxicity call was “inactive”.

Turning to `C[C@H](O)[C@H](O)[C@@H](O)[C@@H](O)/C=N/NC(=O)CCCCC(=O)NO`, the cytotoxicity call was “inactive”.

With `COc1ccc(S(=O)(=O)N(C)C[C@@H]2OCCCC[C@H](C)Oc3ccc(NC(=O)Nc4c(C)noc4C)cc3C(=O)N([C@H](C)CO)C[C@H]2C)cc1`, the cytotoxicity call was “inactive”.

As for `C[C@@H]1CN([C@@H](C)CO)C(=O)c2cc(NC(=O)CCC(F)(F)F)ccc2O[C@@H](C)CCCCO[C@@H]1CN(C)C(=O)C1CCCCC1`, the cytotoxicity call was “inactive”.

As to `C[C@@H]1CN([C@@H](C)CO)C(=O)c2cc(NC(=O)Nc3cccc4ccccc34)ccc2O[C@@H](C)CCCCO[C@H]1CN(C)Cc1ccccc1`, the cytotoxicity call was “inactive”.

Take `C[C@H]1CCCCO[C@@H](CN(C)C)[C@@H](C)CN([C@@H](C)CO)C(=O)c2cc(NS(=O)(=O)c3cn(C)cn3)ccc2O1`: the cytotoxicity call was “inactive”.

In the case of `C[C@@H]1CN([C@H](C)CO)C(=O)c2c(c3ccccc3n2C)-c2ccccc2CO[C@@H]1CN(C)S(=O)(=O)c1ccc(C(F)(F)F)cc1`, the cytotoxicity call was “inactive”.

Regarding `COc1ccc(S(=O)(=O)N(C)C[C@@H]2Oc3ccc(NC(=O)Nc4cccc5c4CCCC5)cc3CC(=O)N([C@@H](C)CO)C[C@@H]2C)cc1Cl`, the cytotoxicity call is “inactive”.

Take `COc1ccc(S(=O)(=O)Nc2ccc3c(c2)CC(=O)N([C@@H](C)CO)C[C@H](C)[C@@H](CN(C)Cc2ccc(Oc4ccccc4)cc2)O3)cc1`: the cytotoxicity call is “active”.

With `C[C@@H]1CN([C@@H](C)CO)C(=O)Cc2cc(NC(=O)Nc3ccc(C(F)(F)F)cc3)ccc2O[C@@H]1CN(C)S(C)(=O)=O`, the cytotoxicity call is “inactive”.

On to `COc1cccc(S(=O)(=O)N(C)C[C@@H]2Oc3ncc(C#CC(C)C)cc3C(=O)N([C@@H](C)CO)C[C@@H]2C)c1`, for which the cytotoxicity call is “inactive”.

In the case of `COCCNC(=O)NC(=O)COC(=O)c1cccn1C`, the cytotoxicity call was “inactive”.

As for `COc1ccc(CC(N)C(=O)NC2C(CO)OC(n3cnc4c(N(C)C)ncnc43)C2O)cc1.Cl.Cl` (centres undefined), the cytotoxicity call was “active”.

`C[C@@H]1CN([C@@H](C)CO)C(=O)c2cc(NC(=O)Cc3cn(C)c4ccccc34)ccc2O[C@@H]1CN(C)C(=O)Nc1ccc(C(F)(F)F)cc1`: the cytotoxicity call was “active”.

In the case of `CO[C@@H]1CN(C)C(=O)c2cc(NS(=O)(=O)c3cn(C)cn3)ccc2OC[C@@H](C)N(CCC(F)(F)F)C[C@H]1C`, the cytotoxicity call is “inactive”.

With `C[C@@H]1CN([C@@H](C)CO)C(=O)c2cccc(NS(=O)(=O)c3cn(C)cn3)c2O[C@H]1CN(C)C(=O)Nc1ccc2c(c1)OCO2`, the cytotoxicity call is “inactive”.

As to `C[C@H]1CCCCO[C@@H](CN(C)S(=O)(=O)c2ccc(F)cc2)[C@@H](C)CN([C@@H](C)CO)C(=O)c2cc(NS(=O)(=O)c3cn(C)cn3)ccc2O1`, the cytotoxicity call was “inactive”.

Turning to `C[C@H]1CN([C@@H](C)CO)C(=O)Cc2cc(NC(=O)Nc3ccc(F)cc3)ccc2O[C@H]1CN(C)Cc1ccc(Cl)c(Cl)c1`, the cytotoxicity call is “active”.

(Values after the antibiotic and cytotoxicity screens of Wong et al. (2023).)
